# According to PubChem BioAssay (NCATS):
# Inconclusive results are not listed. Entries that show only a call come without a potency. Values without a mark were called inactive. The source made the active and inactive calls. Calls come from the whole dose curve; as a rule, active = well fitted cell-killing curve with a large enough effect; inconclusive = small, poorly fitted or top-dose-only effect, or effect the other way; inactive = no such curve, though single readings can be large or run the other way.
# How the values were obtained:
# [1] = Quantitative High-Throughput drug screen in 47 multiple myeloma cell lines against the NCATS MIPE library collection: OCIMY1_PLB cell viability assay (AID 1918979); note: nearly all actives have a fitted effect of over 35% in size; note: potency is the fitted concentration of half-maximal effect
# Procedure, shortened: (§1)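 MIPE 4.0 approved/investigational drugs; 500 cells/well; 48 h 37 °C humidified 5% CO2; CTG luminescence readout; DMSO = 100%, media = 0% viability.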
# [2] = Quantitative High-Throughput drug screen in 47 multiple myeloma cell lines against the NCATS MIPE library collection: MM1S_ATCC cell viability assay (AID 1918980); note: nearly all actives have a fitted effect of over 45% in size; note: potency is the fitted concentration of half-maximal effect
# Procedure, shortened: as §1
# [3] = Quantitative High-Throughput drug screen in 47 multiple myeloma cell lines against the NCATS MIPE library collection: MM1R_ATCC cell viability assay (AID 1918981); note: nearly all actives have a fitted effect of over 35% in size; note: potency is the fitted concentration of half-maximal effect
# Procedure, shortened: as §1
# [4] = Quantitative High-Throughput drug screen in 47 multiple myeloma cell lines against the NCATS MIPE library collection: LP1_DSMZ cell viability assay (AID 1918982); note: nearly all actives have a fitted effect of over 35% in size
# Procedure, shortened: as §1
# [5] = Quantitative High-Throughput drug screen in 47 multiple myeloma cell lines against the NCATS MIPE library collection: KMS28PE_JCRB cell viability assay (AID 1918983); note: nearly all actives have a fitted effect of over 35% in size; note: potency is the fitted concentration of half-maximal effect
# Procedure, shortened: as §1
# [6] = Quantitative High-Throughput drug screen in 47 multiple myeloma cell lines against the NCATS MIPE library collection: KMS34_JCRB cell viability assay (AID 1918985); note: nearly all actives have a fitted effect of over 40% in size; note: potency is the fitted concentration of half-maximal effect
# Procedure, shortened: as §1
# [7] = Quantitative High-Throughput drug screen in 47 multiple myeloma cell lines against the NCATS MIPE library collection: OCIMY5_PLB cell viability assay (AID 1918988); note: nearly all actives have a fitted effect of over 65% in size; note: potency is the fitted concentration of half-maximal effect
# Procedure, shortened: as §1
# [8] = Quantitative High-Throughput drug screen in 47 multiple myeloma cell lines against the NCATS MIPE library collection: SKMM1_PLB cell viability assay (AID 1919863); conditions: SKMM1 myeloma viability, CellTiter-Glo ATP, 48 h; viability: active compounds read low; note: nearly all actives have a fitted effect of over 35% in size
# Procedure, shortened: as §1
# [9] = Quantitative High-Throughput drug screen in 47 multiple myeloma cell lines against the NCATS MIPE library collection: XG6_PLB cell viability assay (AID 1919865); note: nearly all actives have a fitted effect of over 40% in size; note: potency is the fitted concentration of half-maximal effect
# Procedure, shortened: as §1
# [10] = Quantitative High-Throughput drug screen in 47 multiple myeloma cell lines against the NCATS MIPE library collection: XG1_PLB cell viability assay (AID 1919866); note: nearly all actives have a fitted effect of over 35% in size; note: potency is the fitted concentration of half-maximal effect
# Procedure, shortened: as §1
# [11] = Quantitative High-Throughput drug screen in 47 multiple myeloma cell lines against the NCATS MIPE library collection: VP6_DJ cell viability assay (AID 1919867); note: nearly all actives have a fitted effect of over 40% in size; note: potency is the fitted concentration of half-maximal effect
# Procedure, shortened: as §1
# [12] = Quantitative High-Throughput drug screen in 47 multiple myeloma cell lines against the NCATS MIPE library collection: PCM6_Riken cell viability assay (AID 1919870); note: nearly all actives have a fitted effect of over 30% in size; note: potency is the fitted concentration of half-maximal effect
# Procedure, shortened: as §1
# [13] = Quantitative High-Throughput drug screen in 47 multiple myeloma cell lines against the NCATS MIPE library collection: RPMI8226_ATCC cell viability assay (AID 1919871); note: nearly all actives have a fitted effect of over 30% in size; note: potency is the fitted concentration of half-maximal effect
# Procedure, shortened: as §1
# [14] = Quantitative High-Throughput drug screen in 47 multiple myeloma cell lines against the NCATS MIPE library collection: OPM2_DSMZ cell viability assay (AID 1919872); note: nearly all actives have a fitted effect of over 30% in size; note: potency is the fitted concentration of half-maximal effect
# Procedure, shortened: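 Viability readout: CellTiter-Glo luminescence following 5 min room-temperature incubation with reagent. Prior exposure: 48 h, 37C, humidified 5% CO2, 500 cells per well.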
# [15] = Quantitative High-Throughput drug screen in 47 multiple myeloma cell lines against the NCATS MIPE library collection: OPM1_PLB cell viability assay (AID 1918989); note: nearly all actives have a fitted effect of over 40% in size; note: potency is the fitted concentration of half-maximal effect
# Procedure, shortened: as §1
# [16] = Quantitative High-Throughput drug screen in 47 multiple myeloma cell lines against the NCATS MIPE library collection: U266_ATCC cell viability assay (AID 1919864); note: nearly all actives have a fitted effect of over 35% in size; note: potency is the fitted concentration of half-maximal effect
# Procedure, shortened: as §1
# [17] = Quantitative High-Throughput drug screen in 47 multiple myeloma cell lines against the NCATS MIPE library collection: UTMC2_PLB cell viability assay (AID 1919868); conditions: CellTiter-Glo ATP luminescence, 48 h; viability (% of DMSO control): at 45.8 µM (top of the series); note: nearly all actives have a fitted effect of over 55% in size; note: potency is the fitted concentration of half-maximal effect
# Procedure, shortened: as §1
# [18] = Quantitative High-Throughput drug screen in 47 multiple myeloma cell lines against the NCATS MIPE library collection: PE2_PLB cell viability assay (AID 1919869); note: nearly all actives have a fitted effect of over 35% in size; note: potency is the fitted concentration of half-maximal effect
# Procedure, shortened: as §1
# [19] = Quantitative High-Throughput drug screen in 47 multiple myeloma cell lines against the NCATS MIPE library collection: OCIMY7_PLB cell viability assay (AID 1918987); conditions: OCI-MY7 myeloma viability, CellTiter-Glo ATP, 48 h; viability (% of DMSO): at 45.8 µM (top of the series); note: nearly all actives have a fitted effect of over 65% in size; note: potency is the fitted concentration of half-maximal effect
# Procedure, shortened: as §1
# [20] = Quantitative High-Throughput drug screen in 47 multiple myeloma cell lines against the NCATS MIPE library collection: L363_DSMZ cell viability assay (AID 1918984); note: nearly all actives have a fitted effect of over 40% in size; note: potency is the fitted concentration of half-maximal effect
# Procedure, shortened: as §1
compound,measurement,setting,value
COc1ccc2cc([S+]([O-])Cc3ncc(C)c(OC)c3C)nc2c1,Potency,[1],inactive
same,Potency,[2],inactive
same,Potency,[3],inactive
same,Potency,[4],inactive
same,Potency,[5],inactive
same,Potency,[6],inactive
same,Potency,[7],inactive
same,viability,[8],122%
same,Potency,[9],inactive
same,Potency,[10],inactive
same,Potency,[11],inactive
same,Potency,[12],inactive
same,Potency,[13],inactive
same,Potency,[14],inactive
COc1cc(C(C)C)c(Oc2cnc(NC(CO)CO)nc2N)cc1I,Potency,[1],inactive
same,Potency,[2],1050 nM (active)
same,Potency,[3],2640 nM (active)
same,Potency,[4],inactive
same,Potency,[5],inactive
same,Potency,[7],1480 nM (active)
same,Potency,[15],1660 nM (active)
same,Potency,[16],1480 nM (active)
same,Potency,[10],inactive
same,viability (% of DMSO control),[17],201% (active)
same,Potency,[18],7430 nM (active)
same,Potency,[12],inactive
same,Potency,[13],3320 nM (active)
same,Potency,[14],inactive
NC(=O)c1cccc(-c2cccc(OC(=O)NC3CCCCC3)c2)c1,Potency,[1],inactive
same,Potency,[2],inactive
same,Potency,[3],inactive
same,Potency,[4],inactive
same,Potency,[5],inactive
same,Potency,[19],inactive
same,Potency,[7],29600 nM (active)
same,Potency,[15],inactive
same,viability,[8],110%
same,Potency,[16],inactive
same,Potency,[9],inactive
same,Potency,[11],inactive
same,Potency,[17],inactive
same,Potency,[18],inactive
same,Potency,[12],inactive
same,Potency,[13],inactive
same,Potency,[14],inactive
COc1ccnc2[nH]cc(C(=O)C(=O)N3CCN(C(=O)c4ccccc4)C[C@@H]3C)c12,Potency,[1],inactive
same,Potency,[2],inactive
same,Potency,[3],inactive
same,Potency,[4],inactive
same,Potency,[5],inactive
same,Potency,[15],inactive
same,viability,[8],120%
same,Potency,[16],inactive
same,Potency,[10],inactive
same,Potency,[17],inactive
same,Potency,[18],inactive
same,Potency,[12],inactive
same,Potency,[13],inactive
same,Potency,[14],inactive
O=C(Nc1ccc(Oc2ccnc3[nH]ccc23)c(F)c1)c1cccn(-c2ccc(F)cc2)c1=O,Potency,[1],inactive
same,Potency,[2],inactive
same,Potency,[3],10500 nM (active)
same,Potency,[4],inactive
same,Potency,[15],inactive
same,Potency,[16],inactive
same,Potency,[9],26400 nM (active)
same,Potency,[10],26400 nM (active)
same,Potency,[11],20900 nM (active)
same,Potency,[17],inactive
same,Potency,[18],inactive
same,Potency,[12],23500 nM (active)
same,Potency,[14],inactive
COc1cc(C[C@@H](CO)[C@H](CO)Cc2ccc(O)c(OC)c2)ccc1O,Potency,[1],inactive
same,Potency,[2],372 nM (active)
same,Potency,[3],1320 nM (active)
same,Potency,[5],inactive
same,Potency,[20],5900 nM (active)
same,Potency,[6],inactive
same,Potency,[19],1050 nM (active)
same,Potency,[7],332 nM (active)
same,Potency,[15],935 nM (active)
same,viability,[8],127%
same,Potency,[16],469 nM (active)
same,Potency,[9],209 nM (active)
same,Potency,[10],418 nM (active)
same,Potency,[17],1320 nM (active)
same,Potency,[18],2350 nM (active)
same,Potency,[12],132 nM (active)
same,Potency,[14],inactive
CC(=O)O[C@H]1C[C@@H]2CC[C@H]3[C@H]4C[C@H]([N+]5(C)CCCCC5)[C@@H](OC(C)=O)[C@@]4(C)CC[C@@H]3[C@@]2(C)C[C@H]1[N+]1(C)CCCCC1,Potency,[1],inactive
same,Potency,[2],2090 nM (active)
same,Potency,[3],inactive
same,Potency,[4],inactive
same,Potency,[20],inactive
same,Potency,[6],inactive
same,viability,[8],128%
same,Potency,[16],23500 nM (active)
same,Potency,[9],inactive
same,Potency,[12],inactive
same,Potency,[13],inactive
same,Potency,[14],inactive
CC(=O)OC[C@@H]1O[C@@H](n2ccc(=O)[nH]c2=O)[C@H](OC(C)=O)[C@H]1OC(C)=O,Potency,[1],inactive
same,Potency,[2],inactive
same,Potency,[3],inactive
same,Potency,[4],inactive
same,Potency,[5],inactive
same,Potency,[6],inactive
same,Potency,[7],inactive
same,Potency,[15],inactive
same,Potency,[16],inactive
same,Potency,[9],inactive
same,Potency,[10],inactive
same,Potency,[17],inactive
same,Potency,[18],inactive
same,Potency,[12],inactive
same,Potency,[13],inactive
same,Potency,[14],inactive
COc1cc(OC)c(C=CS(=O)(=O)Cc2ccc(OC)c(NCC(=O)O)c2)c(OC)c1,Potency,[1],418 nM (active)
same,Potency,[2],4180 nM (active)
same,Potency,[3],2350 nM (active)
same,Potency,[5],469 nM (active)
same,Potency,[20],46.9 nM (active)
same,Potency,[6],209 nM (active)
same,Potency,[19],264 nM (active)
same,Potency,[7],590 nM (active)
same,Potency,[15],332 nM (active)
same,Potency,[16],526 nM (active)
same,Potency,[9],833 nM (active)
same,Potency,[11],372 nM (active)
same,Potency,[18],469 nM (active)
same,Potency,[12],418 nM (active)
same,Potency,[13],1660 nM (active)
same,Potency,[14],372 nM (active)
Nc1nc(=O)n([C@H]2C[C@H](O)[C@@H](CO)O2)cc1F,Potency,[1],inactive
same,Potency,[2],7.4 nM (active)
same,Potency,[3],inactive
same,Potency,[4],inactive
same,Potency,[6],2.6 nM (active)
same,Potency,[19],526 nM (active)
same,Potency,[7],inactive
same,Potency,[15],46.9 nM (active)
same,Potency,[10],11.8 nM (active)
same,Potency,[18],inactive
same,Potency,[12],59 nM (active)
same,Potency,[13],inactive
Oc1cc2c(cc1O)C1c3ccc(O)c(O)c3OCC1(O)C2 (centres undefined),Potency,[1],inactive
same,Potency,[2],9350 nM (active)
same,Potency,[3],inactive
same,Potency,[4],inactive
same,Potency,[5],inactive
same,Potency,[6],inactive
same,Potency,[7],inactive
same,Potency,[15],inactive
same,viability,[8],120%
same,Potency,[16],inactive
same,Potency,[9],inactive
same,Potency,[18],20900 nM (active)
same,Potency,[13],inactive
same,Potency,[14],inactive
